This passage reports cell viability, % of control (lower = more cytotoxic), viability (% of control) and Potency results from PubChem BioAssay (NCATS).

A short description of assay [1]: High-throughput drug toxicity screening in the BPDCN cell line Gen2.2 (AID 1224824; call rule not given here;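 also: cells exposed to compounds for 48 h before reading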). As to conditions: Gen2.2 BPDCN cells; at 45.8 µM (top of the series) unless noted. In short, it runs like this: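 Seed 500 exponentially growing Gen2.2 cells/well; add compounds by pin tool; incubate 48 h, 37 °C, 5% CO2; add CellTiter-Glo, 15 min RT; read luminescence. % activity vs DMSO (100%) and bortezomib (0%).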

A short description of assay [2]: High-throughput drug toxicity screening in the BPDCN cell line Cal-1 (AID 1224825; call rule not given here). As to conditions: Cal-1 BPDCN cell viability, qHTS; at 45.8 µM (top of the series) unless noted. In short, it runs like this: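 Exponentially growing Cal-1 cells, 500 per well in phenol red-free RPMI with 10% FBS, were exposed to compounds for 48 h at 37 °C, 5% CO2. Viability was read by CellTiter-Glo luminescence and normalised to DMSO (100%) and 9.2 uM bortezomib (0%).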

Assay [3] is described as follows: qHTS assay for measurement of the activity of small molecule inhibitors on Zika virus induced Caspase-3 activity in human iPSC derived neural progenitor cells (hNPCs) (AID 1224857). Also: nearly all actives have a fitted effect of over 65% in size. Also: potency is read from the fitted curve at half-maximal effect. The procedure, abridged: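 Values are percent inhibition of virus-induced caspase-3/7 signal, scaled between uninfected cells and ZIKV-infected cells. Infection used 2 FFU/cell for 6 h after 1 h compound exposure.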

A short description of assay [4]: qHTS assay for measurement of the activity of small molecule inhibitors on Zika virus induced Caspase-3 activity in human astrocytoma cells (AID 1224859).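 Also: plate controls were ZIKV-infected untreated cells for no effect and uninfected cells for full effect.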 In short, it runs like this:
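Compound added 1 h pre-infection; ZIKV 2 FFU/cell on SNB-19 cells, 6 h, 37 C/5% CO2. Caspase-Glo 3/7 luminescence; values as % inhibition of ZIKV-induced caspase activity.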

A short description of assay [5]: qHTS Screen of the MIPE 4.0 Collection Against Ewings Sarcoma (RDES) (AID 1259252). Also: nearly all actives have a fitted effect of over 35% in size. Also: potency is read from the fitted curve at half-maximal effect. The procedure, abridged:
(§1)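 Compound titrations go onto adherent log-phase cells 4 h after seeding, incubate 48 h at 37C, then CellTiter-Glo luminescence reports viability relative to DMSO and cell-free controls.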

Assay [6] can be described thus: qHTS Screen of the MIPE 4.0 Collection Against Ewings Sarcoma (TC71) (AID 1259253). Also: nearly all actives have a fitted effect of over 40% in size. Also: potency is read from the fitted curve at half-maximal effect. The procedure, abridged: as §1
Assay [7] is described as follows: qHTS Screen of the MIPE 4.0 Collection Against Ewings Sarcoma (EW8) (AID 1259255). Also: nearly all actives have a fitted effect of over 35% in size. Also: potency is read from the fitted curve at half-maximal effect.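 As to viability: 100% = DMSO-treated cells and 0% = medium-only wells without cells.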 In short, it runs like this:
as §1

A short description of assay [8]: qHTS Screen of the MIPE 4.0 Collection Against Ewings Sarcoma (TC32) (AID 1259256). Also: nearly all actives have a fitted effect of over 45% in size. Also: potency is read from the fitted curve at half-maximal effect. In short, it runs like this: as §1
A short description of assay [9]: P-glycoprotein substrates identified in KB-3-1 adenocarcinoma cell line, qHTS therapeutic library screen (AID 1346986). Also: nearly all actives have a fitted effect of over 60% in size.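 Also: potency is read from the fitted curve at half-maximal effect; potency is for cytotoxicity meaning loss of cell viability.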 The procedure, abridged: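 Resistance attributable to P-gp was assessed by comparing AC50 in KB-8-5-11 with parental KB-3-1 and by tariquidar reversal. Cells were exposed 72 h and viability read by CellTiter-Glo.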
Assay [10] can be described thus: P-glycoprotein substrates identified in KB-8-5-11 adenocarcinoma cell line, qHTS therapeutic library screen (AID 1346987). Also: nearly all actives have a fitted effect of over 65% in size. Also: potency is read from the fitted curve at half-maximal effect. The procedure, abridged:
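Steps: plate 500 KB-8-5-11 cells/well in DMEM + 10% FCS (colchicine removed); pin compounds in dose-response; incubate 72 h, 37 degree C, 5% CO2; add CellTiter-Glo, 5 min; read luminescence.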

Inconclusive results are not listed. The source made the active and inactive calls. Unless noted, calls follow the shape of the dose curve; as a rule, active = well fitted curve in the direction sought with a large enough effect; inconclusive = small, poorly fitted or top-dose-only effect, or another doubt; inactive = no such curve, though single readings can be large; an effect the other way counts as inactive or inconclusive.

On to `CN[C@H]1[C@@H](O)[C@@H]2O[C@@H]3O[C@H](C)CC(=O)[C@]3(O)O[C@@H]2[C@@H](NC)[C@H]1O`, for which, in assay [1], the cell viability, % of control (lower = more cytotoxic) was found to be 9.59%. In addition, the viability (% of control) in [2] came to 5.36%. The Potency was 16.6 µM (active) in [3]; 0.0526 µM (active) in assay [5]; 1.32 µM (active) in [6]; 1.32 µM (active) in [7]; 1.05 µM (active) in assay [8]. The Potency entry in assay [4], in assay [9] and in assay [10] was “inactive” in each case.

Turning to `CCOC(=O)[C@H](CCc1ccccc1)N[C@@H](C)C(=O)N1[C@@H](C(=O)O)C[C@H]2CCC[C@@H]21`, the cell viability, % of control (lower = more cytotoxic) in assay [1] is 7.77%. The viability (% of control) in assay [2] came to 4.82%. Also, the Potency result in assay [3] and in [4] was “inactive” each time. The Potency in assay [5] was 5.26 µM (active); in assay [6], 14.8 µM (active); in assay [7], 18.7 µM (active); in assay [8], 16.6 µM (active); in assay [10], 10.5 µM (active).

On to `Cc1cc(C(=O)NOCCO)c(Nc2ccc(I)cc2F)n(C)c1=O`, for which the cell viability, % of control (lower = more cytotoxic) in assay [1] was 7.2%. Besides, the viability (% of control) in [2] was determined as 30.2%. Moreover, the Potency result in [3], in assay [4], in [5], in assay [6], in [7] and in assay [8] was “inactive” throughout. Also, the Potency result in [9] and in assay [10] was “inactive” in each case.

As to `CC(C)(O)CC[C@@H](O)[C@](C)(O)[C@H]1CC[C@@]2(O)C3=CC(=O)[C@@H]4C[C@@H](O)[C@@H](O)C[C@]4(C)[C@@H]3CC[C@]12C`, the cell viability, % of control (lower = more cytotoxic) in assay [1] was found to be 104%. For the same compound, the viability (% of control) in assay [2] stood at 104%. Also, the Potency entry in assay [3], in assay [4], in [5], in [6], in assay [7] and in assay [8] was “inactive” throughout. In addition, in assay [10], the Potency result is “inactive”.

With `CC(C)(C)c1nc2c3cc[nH]c(=O)c3c3cc(F)ccc3c2[nH]1`, the cell viability, % of control (lower = more cytotoxic) in assay [1] came out at 20.2%. The viability (% of control) in assay [2] was 26.4%. The Potency result in assay [3] and in assay [4] was “inactive” in each case. Moreover, the Potency in assay [5] is 4.18 µM (active); in assay [6], 5.9 µM (active); in assay [7] it was 4.69 µM (active); in assay [8] it was 4.18 µM (active); in assay [9], 7.31 µM (active); in [10] it was 5.17 µM (active).

As to `C[C@@H]1[C@H](C)CC[C@]2(C(=O)O)CC[C@]3(C)C(=CC[C@@H]4[C@@]5(C)C[C@@H](O)[C@H](O)[C@@](C)(CO)[C@H]5CC[C@]43C)[C@@H]12`, the cell viability, % of control (lower = more cytotoxic) in [1] was 106%. Also, the viability (% of control) in [2] was determined as 122%. Besides, the Potency result in assay [3], in assay [4], in assay [5], in assay [6], in [7] and in assay [8] was “inactive” in each case. The Potency result in [9] and in [10] was “inactive” throughout.

Consider `N#Cc1cc(NC(=O)Nc2nnc(-c3ccncc3)s2)ccc1-c1cn[nH]c1`, for which the cell viability, % of control (lower = more cytotoxic) in assay [1] worked out at 92.3%. In addition, in assay [2], the viability (% of control) amounted to 111%. Besides, the Potency result in assay [3], in [4], in assay [5], in assay [6], in assay [7] and in assay [8] was “inactive” in each case. Further, the Potency entry in assay [10] was “inactive”.

As for `CCCCCCCN(CC)CCCC(O)c1ccc(NS(C)(=O)=O)cc1` (stereo unspecified), in assay [1], the cell viability, % of control (lower = more cytotoxic) stood at 213%. Besides, the viability (% of control) in assay [2] turned out to be 81.4%. Also, the Potency entry in assay [3], in assay [4], in assay [5], in assay [6], in [7] and in assay [8] was “inactive” each time. In addition, in [10], the Potency entry is “inactive”.

Take `CC(=O)C1=C(O)C=C2Oc3c(C(C)=O)c(O)c(C)c(O)c3C2(C)C1=O` (stereo unspecified): the cell viability, % of control (lower = more cytotoxic) in [1] stood at 141%. In [2], the viability (% of control) turned out to be 103%. Also, the Potency result in assay [3], in [4], in assay [5], in [6], in [7] and in assay [8] was “inactive” in each case. In addition, the Potency entry in [9] and in assay [10] was “inactive” throughout.

On to `CC(Cc1ccc(O)c(O)c1)(NN)C(=O)O` (stereo unspecified), for which the cell viability, % of control (lower = more cytotoxic) in [1] was found to be 108%. Further, the viability (% of control) in assay [2] was 91.3%. Besides, the Potency entry in assay [3], in assay [4], in [5], in [6], in assay [7] and in [10] was “inactive” throughout. In addition, in [8], the Potency was 23.5 µM (active).

Consider `Nc1nc(=O)n([C@H]2CSC(CO)O2)cc1F` (stereo partly specified), for which the cell viability, % of control (lower = more cytotoxic) in assay [1] was determined as 249%. Also, the viability (% of control) in assay [2] amounted to 102%. In addition, the Potency entry in [3], in [4], in assay [5], in assay [6], in assay [7] and in assay [8] was “inactive” throughout. Further, in assay [10], the Potency result is “inactive”.

Consider `C[C@H]1O[C@H](O[C@H]2[C@H](O)[C@@H](O)[C@@H](O[C@H]3[C@H](O)[C@@H](O)C(O)O[C@H]3CO)O[C@H]2CO)[C@H](O)[C@@H](O)[C@H]1N[C@H]1C=C(CO)[C@@H](O)[C@H](O)[C@@H]1O` (stereo partly specified), for which the cell viability, % of control (lower = more cytotoxic) in [1] was 193%. In addition, the viability (% of control) in assay [2] was found to be 134%. Besides, the Potency entry in assay [3], in assay [4], in assay [5], in [6], in [7] and in assay [8] was “inactive” each time. Also, in [10], the Potency entry is “inactive”.

`O=C1NC(=O)[C@@H](c2cn3c4c(cccc24)CCC3)[C@H]1c1c[nH]c2ccccc12`: the cell viability, % of control (lower = more cytotoxic) in assay [1] amounted to 4.68%. In addition, the viability (% of control) in [2] came out at 14.9%. The Potency result in [3] and in [4] was “inactive” in each case. The Potency in assay [5] is 0.296 µM (active); in assay [6], 0.526 µM (active); in assay [7], 0.235 µM (active); in assay [8] it was 0.166 µM (active); in assay [10], 0.469 µM (active).

`C[N+]1(C)[C@@H]2C[C@@H](OC(=O)C(O)(c3cccs3)c3cccs3)C[C@H]1[C@@H]1O[C@@H]12`: the cell viability, % of control (lower = more cytotoxic) in assay [1] is 87.6%. Also, the viability (% of control) in assay [2] amounted to 97.5%. In addition, the Potency entry in assay [3], in assay [4], in [5], in [6], in [7] and in [8] was “inactive” in each case. In addition, the Potency entry in [9] and in assay [10] was “inactive” throughout.

For `C=C1C[C@@]2(O)O[C@@]3(C[C@H]2C(C)C)[C@H](C)CC[C@H]13`, the cell viability, % of control (lower = more cytotoxic) in assay [1] is 67.8%. For the same compound, the viability (% of control) in [2] is 101%. Besides, the Potency entry in assay [3], in assay [4], in assay [5], in [6], in [7] and in [8] was “inactive” each time. Besides, the Potency entry in assay [9] and in assay [10] was “inactive” each time.

For the compound `COc1cc2c(cc1OC)[C@@H]1C(=O)c3ccc4c(c3O[C@@H]1CO2)C=CC(C)(C)O4`, the cell viability, % of control (lower = more cytotoxic) in [1] amounted to 7.01%. For the same compound, the viability (% of control) in assay [2] is 3.79%. The Potency result in assay [3] and in [4] was “inactive” each time. Further, the Potency in assay [5] is 23.5 µM (active); in assay [6], 23.5 µM (active); in assay [7], 33.2 µM (active); in [8] it was 0.0662 µM (active); in [10] it was 5.17 µM (active).
